Broadly, the inhibition is the drop in the measured response relative to a control, in per cent.

Molecules are shown by their SMILES. Screen size: about 650,000 compounds; about 5,900 (0.91%) were called active. The sample holds actives, similar compounds and a random draw of the others, so the mix is not that of the screen. No stated cut-off is given here; in the data, active means inhibition above about 50%; inactive means the rest.

The text below walks through data of PubChem BioAssay AID1259374 (The Scripps Research Institute Molecular Screening Center, 2018).

The target in the test is Microphthalmia-associated transcription factor (Homo sapiens) (UniProt O75030). The test can be described thus: MITF inhibitors, primary screen, biochemical, AlphaScreen, human (AID 1259374).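 Further: 0% = vehicle wells with protein.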 Particulars: AlphaScreen MITF homodimerization, bead proximity signal; at 2.6 µM; active compounds read high. In general terms: Bead proximity is the source of the signal in Alpha formats.
Sequence of Microphthalmia-associated transcription factor (Homo sapiens) (O75030 whole entry, looked up): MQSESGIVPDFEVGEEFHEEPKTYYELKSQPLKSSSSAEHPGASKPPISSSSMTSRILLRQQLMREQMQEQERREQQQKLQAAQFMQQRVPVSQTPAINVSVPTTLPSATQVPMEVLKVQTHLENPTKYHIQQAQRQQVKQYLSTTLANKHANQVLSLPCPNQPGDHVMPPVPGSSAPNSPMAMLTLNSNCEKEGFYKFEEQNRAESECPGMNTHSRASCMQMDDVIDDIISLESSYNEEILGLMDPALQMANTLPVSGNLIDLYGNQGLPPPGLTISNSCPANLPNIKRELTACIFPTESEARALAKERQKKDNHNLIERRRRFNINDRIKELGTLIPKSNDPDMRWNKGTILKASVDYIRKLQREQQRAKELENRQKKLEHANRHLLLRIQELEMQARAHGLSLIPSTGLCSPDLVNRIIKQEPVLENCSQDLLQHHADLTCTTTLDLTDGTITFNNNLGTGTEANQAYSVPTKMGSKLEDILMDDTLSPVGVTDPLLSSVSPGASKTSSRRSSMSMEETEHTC
Turning to `CCOc1ccc(CN2CCCN(C)CC2)cc1`, the inhibition was 60.4% (active).

Consider `O=C(C1CCN(Cc2nc3ccccc3[nH]2)CC1)N1CCN(c2ccccn2)CC1`, for which the inhibition is 51.4% (active).

Consider `COC(=O)c1c(OCCCN(C)C)cc(=O)n2c1CCN(C(=O)c1ccc(F)cc1)CC2`, for which the inhibition is -2.23% (inactive).

Consider `COc1ccc(OC(=O)c2cccc(C(=O)OC(C)C)n2)cc1`, for which the inhibition is 7.42% (inactive).

As to `NC(=O)C1CCCN(Cc2cccc(Cl)c2)C1` (stereo not given), the inhibition was 31.1% (inactive).

For `O=C(CSc1nn2c(=O)c3ccccc3nc2s1)c1ccccc1`, the inhibition is 8.41% (inactive).

Consider `O=C(Nc1cc(Cl)ccc1Cl)c1cc(C2CC2)on1`, for which the inhibition is -4.67% (inactive).

With `CCN(C(=O)Cc1nc(N)n[nH]1)C1(C(=O)Nc2ccc(C)cc2)CCCCC1`, the inhibition was 63% (active).

Take `CCOc1ccc(-c2ccc(C)c(NC(=O)c3cccs3)c2)nn1`: the inhibition is 0.28% (inactive).

As to `CC1CCC(C(C)C)C(OC(=O)COC(=O)c2cnccn2)C1` (stereo not given), the inhibition is 2.66% (inactive).

For the molecule `Cc1ccc(NC(=O)CN2CCN(c3ccccn3)CC2)cc1F`, the inhibition is 8.15% (inactive).

Take `Cc1ccc(C(c2cc(Cl)c3cccnc3c2O)N2CCN(c3ccccn3)CC2)cc1` (stereo not given): the inhibition was -1.76% (inactive).

Turning to `COc1cccc(CNCc2ccc(Br)cc2)c1OC`, the inhibition was 12.2% (inactive).

As to `CCOc1ccccc1Nc1nnc(Cc2ccc(OC)cc2)c(=O)[nH]1`, the inhibition was 24.2% (inactive).

Turning to `Cc1nc2sc(C(c3ccco3)N3CCC4(CC3)OCCO4)c(O)n2n1` (stereo not given), the inhibition is 13.4% (inactive).

As for `O=C(Cc1cccs1)N/N=C\c1ccc(Cl)c(Cl)c1`, the inhibition was -9.59% (inactive).

In the case of `Cc1cc(C(F)(F)F)nn1CC(=O)Nc1ccc(I)c(Cl)c1`, the inhibition is 6.94% (inactive).

Consider `Cc1ccccc1-n1nc2c(c1NC(=O)C(C)Oc1ccccc1)CSC2` (stereo not given), for which the inhibition is 10.4% (inactive).

Turning to `O=C(O)CN1C(=O)/C(=C\c2cccc(C(=O)O)c2)SC1=S`, the inhibition was 58.4% (active).

Take `NC(=O)N/N=C1\CCCCC1c1ccccc1` (stereo not given): the inhibition was -1.85% (inactive).

For `O=C1c2ccccc2C(=O)c2c1cccc2S(=O)(=O)N1CCCC1`, the inhibition was 10.2% (inactive).

`COc1ccc(NC2c3cccc4cccc(c34)C2NS(=O)(=O)c2ccccc2)cc1` (stereo not given): the inhibition was 23.3% (inactive).

As to `Cc1ccc(C(C)(C)C)c(OCCCNCCO)c1`, the inhibition was 18.8% (inactive).

Turning to `N=C1/C(=C\c2ccc([N+](=O)[O-])o2)C(=O)N=C2SC(N3CCOCC3)=NN12`, the inhibition is 74.2% (active).

With `Cc1ccc(C)c(NC(=S)N(Cc2ccccc2C)CC2CCC(C(=O)O)CC2)c1` (stereo not given), the inhibition is 13.3% (inactive).

As for `Cc1ccc(C2=NN3C(=N)/C(=C/c4ccc(-c5ccc(C(=O)O)cc5)o4)C(=O)N=C3S2)cc1`, the inhibition was 3.4% (inactive).

For `Cc1ccc(N(C2C=CS(=O)(=O)C2)S(=O)(=O)c2ccc(Br)cc2)cc1` (stereo not given), the inhibition was 19.4% (inactive).

For the molecule `CCN(CCCNC(=O)CCCn1c(=S)[nH]c2cc3c(cc2c1=O)OCO3)c1cccc(C)c1`, the inhibition was 2.49% (inactive).

Turning to `Cc1nc2sc(C(c3ccccc3Cl)N3CCC4(CC3)OCCO4)c(O)n2n1` (stereo not given), the inhibition was 60% (active).

For `c1cc2c(cc1Cn1nnnc1CN1CCN(C3CCCC3)CC1)OCO2`, the inhibition is 7.92% (inactive).

Regarding `CC(C)(C)NCCOCCOc1ccc(Cl)c(Cl)c1`, the inhibition was 73.1% (active).

Take `Cc1c(C(=O)Nc2cccc(C(F)(F)F)c2)sc2ncn(C)c(=O)c12`: the inhibition is -1.25% (inactive).

`Cc1nn(C)c(C)c1-c1cc(C(=O)NCCO)ccn1`: the inhibition was 8.26% (inactive).

In the case of `Cc1cc(OCC(O)CNCC(C)O)c(C(C)C)cc1Cl` (stereo not given), the inhibition is 0.85% (inactive).

Regarding `COC(=O)c1c(OC2CCCC2)cc(=O)n2c1CCN(Cc1cccnc1)CC2`, the inhibition was 2.84% (inactive).

In the case of `CCN1CCN(CC(=O)Nc2ccc(N(CC)CC)cc2C)CC1`, the inhibition is 70.1% (active).

Take `O=C(O)C1c2ccccc2C(=O)N(Cc2ccc(F)cc2)C1c1cccc(F)c1` (stereo not given): the inhibition is 10.8% (inactive).

Consider `Cc1cc(NC(=O)CSc2ccc(-c3ccccn3)nn2)no1`, for which the inhibition was 78.7% (active).

On to `O=S(=O)(c1ccc(F)cc1)N1CCN(Cc2ccccc2F)CC1`, for which the inhibition was 3% (inactive).

As for `CCc1ccccc1NC(=O)c1cc2nc(-c3cccs3)cc(C(F)(F)F)n2n1`, the inhibition was 23.3% (inactive).

`C=CCNC(=O)c1sc(=S)n2c1[nH]c(=O)c1ccc(C(=O)OC)cc12`: the inhibition was 1.34% (inactive).

`CCOc1ccc(Cl)cc1/C=C1/SC(=S)N(CCC(=O)O)C1=O`: the inhibition was -26.2% (inactive).

On to `COc1ccc(C(=O)COC(=O)CNS(=O)(=O)/C=C/c2ccc(C)cc2)cc1OC`, for which the inhibition was 74.8% (active).

In the case of `CCOc1ccccc1N1CCN(CC2CC3C=CC2C3)CC1` (stereo not given), the inhibition was 4.32% (inactive).

Take `Cc1ccc(OCCCNCCN)c(Br)c1`: the inhibition was 5.41% (inactive).

For `CSc1ncc(/C=C2/C(=O)NC(=O)N(c3ccccc3)C2=O)cn1`, the inhibition is 0.31% (inactive).

Consider `Cc1cc(C)c(NS(=O)(=O)c2ccc3c(c2)n(C)c(=O)c(=O)n3C)c(C)c1`, for which the inhibition is 4.25% (inactive).

As for `CSc1ccc(CCNC(=O)c2cc3ccccn3n2)cc1`, the inhibition is -9.21% (inactive).

For the molecule `CN(C)c1cc(NCCN2CCC3(CC2)OCCO3)c2c3c(onc13)-c1ccccc1C2=O`, the inhibition was 50.7% (active).

Consider `CCOc1ccccc1N1CCN(S(=O)(=O)c2ccc([N+](=O)[O-])cc2)CC1`, for which the inhibition is 6.79% (inactive).

Consider `Cn1c(=O)n(Cc2cc3c(cc2Cl)OCO3)c2cccnc21`, for which the inhibition is 13.7% (inactive).

With `O=C(N/N=C/c1cc(Br)ccc1O)c1cc(-c2cccs2)[nH]n1`, the inhibition was 17.6% (inactive).

Turning to `COc1ccc(C2C(C(C)=O)=C(C)N=C3SCC(=O)N32)c(OC)c1` (stereo not given), the inhibition was 63.8% (active).

Regarding `CCOc1cc(CN2CCC(C(=O)NCCc3ccccc3)CC2)ccc1O`, the inhibition is -1.67% (inactive).

On to `CCNc1nc(NC(C)C)nc(OCCOC(C)=O)n1`, for which the inhibition is -3.21% (inactive).

Regarding `Cc1ccc(-c2c(C(=O)O)nnn2-c2nonc2N)cc1`, the inhibition was 3.35% (inactive).

With `CC(c1ccccn1)N(CCN(C)C)C(=S)Nc1ccccc1F` (stereo not given), the inhibition is 58% (active).

`COc1ccc(-c2noc(=O)n2CC(=O)N(c2ccccc2)c2ccccc2)cc1`: the inhibition was 2.22% (inactive).

As for `O=c1[nH]cnc2nc(N/N=C/c3ccc(Cl)cc3)[nH]c12`, the inhibition was -5.83% (inactive).

Turning to `CCNc1nc(NCC)nc(C(=O)O)n1`, the inhibition was 55.1% (active).

In the case of `COc1cc(CN2CCC(N3CCC(C(=O)NCC4CCCO4)CC3)CC2)cc(OC)c1` (stereo not given), the inhibition is 6.5% (inactive).

Consider `O=C(Cn1nnc2ccccc21)N/N=C/c1c(O)ccc2ccccc12`, for which the inhibition is 14.9% (inactive).

As to `Cc1[nH]c(=O)[nH]c(=O)c1S(=O)(=O)N1CCC(Cc2ccccc2)CC1`, the inhibition was -4.65% (inactive).

With `O=S(=O)(Oc1cccc2cccnc12)N1CCOCC1`, the inhibition was -0.47% (inactive).

For `Cc1ccc(NC(=O)C2C3C=CC4(O3)C2C(=O)N(C2CCCCCCC2)C4C(=O)NC2CCCCC2)cc1Cl` (stereo not given), the inhibition was -0.34% (inactive).

Consider `Cc1ccccc1N1C(=O)NC(=O)/C(=C\c2ccoc2)C1=O`, for which the inhibition was 52.5% (active).

With `CCCCNC(=O)c1ccc(-n2nnc3ccccc3c2=O)cc1`, the inhibition is 5.61% (inactive).

As to `N#C/C(=C/c1ccc(S(=O)(=O)c2ccc(Cl)cc2)cc1)c1nc2ccccc2[nH]1`, the inhibition is -16.9% (inactive).

With `Cc1ccc(C)c(N2CCN(Cc3nnnn3Cc3ccc(F)cc3)CC2)c1`, the inhibition was 13.1% (inactive).

In the case of `COc1cc(C(=O)N2CCCC2)c([N+](=O)[O-])cc1OC`, the inhibition was 9.4% (inactive).

With `CC(C)(CO)NC(=O)CCC1(Cc2ccc3ccccc3c2)CCC(=O)N1` (stereo not given), the inhibition was 5.16% (inactive).

For the molecule `Fc1cccc(CN2CCN(C3CCC(c4ccccc4)CC3)CC2)c1` (stereo not given), the inhibition is 54.9% (active).

As for `CC(=O)c1ccc(NC(=O)C(C)NCc2ccc(C)cc2)cc1` (stereo not given), the inhibition is 76% (active).

On to `Cc1nn(C)c(C)c1NC(=O)Cn1nc2n(Cc3ccc(F)cc3)c3ccccc3n2c1=O`, for which the inhibition is 12.6% (inactive).

Take `O=C(N/C(=C\c1ccccc1F)C(=O)N1CCCCC1)c1ccc([N+](=O)[O-])cc1`: the inhibition was 17.1% (inactive).

For the molecule `O=C(NC1CC1)C1CCC(=O)N1Cc1ccccc1Cl` (stereo not given), the inhibition is -6.74% (inactive).

Take `COc1ccc2c(c1)CC(C(=O)Nc1ccc(-c3cn[nH]c3)cc1OCc1ccccc1)CO2` (stereo not given): the inhibition was 62.3% (active).

Turning to `CC(=O)Oc1ccc(C(=O)N2CCN(Cc3ccc4c(c3)OCO4)CC2)cc1`, the inhibition is -6.96% (inactive).

Regarding `CCOC(=O)c1ccc(NC(=O)CCc2c(C)nc3nc(CN)nn3c2C)cc1`, the inhibition was 6.45% (inactive).

Consider `COC(=O)c1ccccc1NC(=O)CC1Nc2cc(C)c(C)cc2NC1=O` (stereo not given), for which the inhibition was 6.95% (inactive).

Regarding `COc1ccc(OC)c(CN2CCN(Cc3ccc(Cl)cc3)CC2)c1`, the inhibition was 82.1% (active).

For `Cn1c(N)c(C(=O)CSc2ncnc3nc[nH]c23)c(=O)n(C)c1=O`, the inhibition was 10.9% (inactive).

For the molecule `COc1ccc(Cn2c(CCC(=O)Nc3cccc(SC)c3)nc3cccnc32)cc1`, the inhibition is -3.6% (inactive).

As for `Cc1ccc(C)c(NC(=O)CN(Cc2ccccc2)S(=O)(=O)c2ccc(Br)cc2)c1`, the inhibition is -9.84% (inactive).

Regarding `CCCN1CCC(N2CCN(c3cccc(Cl)c3)CC2)CC1`, the inhibition was 15% (inactive).

For the molecule `CO[C@@H](C1CCCCC1)[C@@H](C)[C@H](OCc1cccc(Br)c1)[C@@H](C)CO`, the inhibition was -6.84% (inactive).

`COc1ccc(S(=O)(=O)N2CCN(CCNC(=O)c3ccc(-c4ccccc4)cc3)CC2)cc1`: the inhibition is 8.93% (inactive).

`COc1ccc(-c2cnnc(NCc3ccc(Cl)cc3)n2)cc1`: the inhibition is -5.57% (inactive).

`Cc1nc2ccccc2n1CCc1noc(COc2ccccc2)n1`: the inhibition was 9.51% (inactive).

In the case of `c1ccc(-c2ccccc2OCCCCNCCN2CCOCC2)cc1`, the inhibition was 11.5% (inactive).

Regarding `CC(C)OC(=O)C1=c2/c(=C/c3ccco3)c(N)c(C#N)n2C(=O)C(c2ccco2)S1` (stereo not given), the inhibition was 14.9% (inactive).

As to `Cc1nn(-c2ccccn2)c2c1C(=O)/C(=C\Nc1cccc([N+](=O)[O-])c1)CC2`, the inhibition was -6.22% (inactive).

With `CC(C)C(=O)Nc1ccc(CN2CCOCC2)cc1`, the inhibition was 1.55% (inactive).

As to `COc1cc(CN2CCN(Cc3ccco3)CC2)c([N+](=O)[O-])cc1OC`, the inhibition was 84.4% (active).

As for `O=C(OCC(=O)N1CCN(C(=O)c2ccco2)CC1)c1ccc(O)cc1`, the inhibition was -0.03% (inactive).

As for `COc1cc(Nc2ncnc3c2nc(N2CCN(Cc4ccc5c(c4)OCO5)CC2)n3C(C)C)cc(OC)c1OC`, the inhibition is 5.48% (inactive).

Regarding `Cc1ccc(NC(=O)c2c(N)sc3c2CCCCC3)cc1`, the inhibition was -9.3% (inactive).

`CC1(C)CC(=O)C2=C(C1)Nc1ccccc1N(C(=O)Cc1ccccc1)C2c1cccc(F)c1` (stereo not given): the inhibition was 0.57% (inactive).

For the molecule `CC(=O)c1ccc(NC(=O)C(C)NCc2ccc(Cl)cc2)cc1` (stereo not given), the inhibition was 3.65% (inactive).

On to `Cc1ccc(CNC(=O)Cn2ncc3c2-c2ccccc2OC3)cc1`, for which the inhibition was 4.23% (inactive).
